Dicer inh: blocks human Dicer maturation of pre-miR-21; z-score at 25 µM; hit rate 6% among 47,000; cat-ELCCA pre-miR-21 Dicer processing, chemiluminescence; hits give high values; Q9UPY3; in the data active = z-score above about 3, passing the limit was not always enough;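 also: higher signal means more uncleaved substrate so more Dicer inhibition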
A number is an active result; – = inactive. Many of the other results were omitted from the sample, so hits are more common in it than they were.

SMILES	Dicer inh
Clc1ccc(Sc2cccc(Cl)c2Cn2cccc2)cc1	–
OC(CNCc1ccco1)COc1ccccc1 (stereo not given)	–
S=C(NC1CCCCC1)Sc1ccc(Cl)cc1	–
O=C(c1ccccc1)c1cc2cc(Cl)cc(Cl)c2o1	–
O=S(=O)(c1ccc2c(c1)OCCO2)N1CCN(Cc2ccc3c(c2)OCO3)CC1	–
O=c1[nH]c2ccccc2c2oc(-c3ccccc3)nc12	–
C=CCN1C(=O)C2(/C(=C(/O)c3ccc(C)c(F)c3)C(=O)C(=O)N2CCCOC)c2ccccc21 (stereo not given)	–
CCOCCOC(=O)COc1ccc2c(=O)c(-c3cccc4ccccc34)c(C(F)(F)F)oc2c1	–
O=S(=O)(O)c1cc(O)c2ccc3c(S(=O)(=O)O)cc(S(=O)(=O)O)c4ccc1c2c34	–
O=c1oc2c(-c3ccc(Cl)cc3)cc(O)cc2s1	12
COC(=O)NC(=O)c1ccc(Oc2ccc(C(F)(F)F)cc2[N+](=O)[O-])cc1	–
Cc1c(Cl)cccc1NC(=S)/N=C/N(C)C	–
CCc1ccc(C2c3c(oc4ccccc4c3=O)C(=O)N2c2nc(C)c(C(=O)OC)s2)cc1 (stereo not given)	–
COC(=O)c1cc(-c2cc(OC)ccc2OC)no1	–
CCn1c(SCCOc2ccc(OC)cc2)nc2ccccc21	–
Cc1cc(C)nc(Nc2nc3ccccc3o2)n1	4.6
CC1(C)CC(=O)C2=C(C1)c1c(ccc3ccccc13)NC2c1ccc(O)c(O)c1 (stereo not given)	13
CCOC(=O)c1c(C)oc2c(Br)cc(NS(=O)(=O)c3ccc(Cl)c(C)c3)cc12	–
Cc1onc(-c2c(Cl)cccc2Cl)c1NC(=O)NN1CCCCC1	–
Cc1cc2ncc(-c3ccnc(SCc4cccc(Cl)c4)n3)c(C)n2n1	–
Cc1nc2ccc(NC(=O)c3ccccc3C)cc2o1	–
O=[N+]([O-])c1cnc(Sc2n[nH]c(-c3ccc(Cl)cc3)n2)s1	–
Cn1nc(-c2ccccc2)cc1NC(=O)Nc1ccc(OC(F)(F)F)cc1	–
Cc1cc(C)c2c(N)c(S(=O)(=O)Cc3ccccc3)sc2n1	4.14
CCC(Nc1nc(-c2ccccc2)nc2ccccc12)C(=O)O (stereo not given)	–
SMILES	Dicer inh
CN(C)C(=S)SCc1ccccc1C(=O)Oc1c(Cl)cccc1Cl	3.6
CCOC(=O)c1c(-n2c(C)ccc2C)sc2c1CCCC2	–
C#CCSc1nc(=O)c2cccnc2n1-c1ccc(Br)cc1	–
O=C1NC2CC2N1C(=O)OCc1ccccc1 (stereo not given)	–
Cc1nonc1NC(=O)OC1CCCCC1	3.4
COc1ccc(NC(=O)c2c(NC(=O)c3ccco3)sc3c2CCC3)cc1	3.26
O=C1c2cccc3cccc(c23)C(=O)N1c1ccccc1	–
CCc1ccn2cc(-c3ccc(C)cc3)nc2c1	–
COc1cc2nc(SCC(=O)Nc3ccc(F)c(Cl)c3)n(-c3ccccc3)c(=O)c2cc1OC	–
Clc1ccccc1CNc1nc2ccccc2n1CCN1CCCCC1	–
CC1CCN(C(=O)Cn2nnc3sc4c(c3c2=O)CCCC4)CC1	3.5
COCCN1C(=O)C(=O)/C(=C(\O)c2ccc(F)cc2)C12C(=O)N(C)c1ccccc12 (stereo not given)	–
CC(=O)Nc1cccc(OCCCNS(=O)(=O)c2ccc(N(C)C(=O)c3ccc(Cl)cc3)s2)c1	–
Cc1cc2c(cc1C)CSC(C)(c1ccccc1)SC2	–
CCNC(=O)N1c2cc(C)ccc2C(C)=CC1(C)C	–
CSC(N)=Nc1cccc(Cl)c1Cl	–
Cc1ccc(NC(=O)Nc2ccc(C(F)(F)F)cc2)cc1NS(C)(=O)=O	6.26
Clc1ccc(-n2ncnc2-c2ccccc2)cc1	–
COC(=O)C1=C(C(=O)OC)SC(=C2C(=S)C(C)(C)Nc3ccc(C)cc32)S1	–
CCCOC(=O)C1=C(C)NC2=C(C(=O)CC(c3ccc(Cl)cc3)C2)C1c1ccc(O)cc1 (stereo not given)	4.66
C/C(=C\C(=O)NCc1ccccc1)C(=O)O	–
Nc1nc2c(c(=O)[nH]1)C(c1c(F)cccc1Cl)CC(=O)N2 (stereo not given)	–
CSc1cc(-c2ccc(F)cc2)nn1S(=O)(=O)c1cc(C(F)(F)F)cc(C(F)(F)F)c1	–
CSc1cc(-c2nccs2)nn1C(C)=O	–
Cc1[nH]c2ccccc2c1C(=O)CN1CCOCC1	–
SMILES	Dicer inh
COc1ccc(-c2cc(C(F)(F)F)n3nc(N)nc3n2)cc1	–
CC(C)NC(=O)Cn1nc(C(F)(F)F)c2c1CCCC2	–
COc1ccccc1NC(=O)c1c(NC(=O)c2ccco2)sc2c1CCC2	–
COC(=O)C1=C(C)NC2=C(C(=O)CCC2)C1c1ccccc1N1CCOCC1 (stereo not given)	–
CCOc1cc(C2Nc3cccc4cccc(c34)N2)ccc1O	–
CCCc1cnc(N2CCCN(C(=S)Nc3ccc(C)cc3)CC2)nc1	–
CCOC(=O)c1sc(=S)n(-c2ccc(OC)cc2)c1N	–
CC(C)(C)c1cc([N+](=O)[O-])c2cc(C(C)(C)C)cc([N+](=O)[O-])c2c1	–
C#CCSc1nc(C)c2cc(C)ccc2n1	–
C=CCOC(=O)c1sc(N2C(=O)c3oc4ccccc4c(=O)c3C2c2ccc(F)cc2)nc1C (stereo not given)	–
Cn1c(SCc2nc(-c3ccccc3)no2)nnc1-c1cccs1	3.1
Cn1c(=O)c2c(ncn2Cc2ccc(Cl)cc2)n(C)c1=O	–
O=C(O)c1c(-c2ccccc2)c2oc3ccccc3c2[nH]c1=O	4.37
NC(N)=NC(N)=Nc1ccc(I)cc1	–
O=C1c2cccc3cccc(c23)C(=O)N1CCCCO	–
Cc1ccc(O)c(C2=NN3C(C2)c2ccccc2OC3c2cccnc2)c1 (stereo not given)	–
COc1ccc(-n2cc3c(=O)n(C)c(=O)n(C)c3c2)cc1	–
COc1ccc(OC)c(/C=C(\C#N)C(N)=O)c1	–
Cc1cc(Oc2ccnc3cc(Cl)ccc23)ccc1Cl	29
CN1C(=O)C2(/C(=C(/O)c3ccccc3)C(=O)C(=O)N2CCCN2CCOCC2)c2ccccc21 (stereo not given)	5.3
O=C(Nc1ccc(Sc2ccccc2)nc1Sc1ccccc1)c1cccs1	–
O=C1c2ccccc2C(=O)C1c1ccc2ccccc2n1	–
O=S(=O)(Oc1ccc(Cl)cc1)c1cc(S(=O)(=O)Oc2ccc(Cl)cc2)c(Cl)s1	–
COc1ccc(-n2ccsc2=S)cc1	4.7
Cc1ccc(NC(=O)c2ccsc2)cc1NS(C)(=O)=O	–
SMILES	Dicer inh
COc1ccc(CNc2nc3ccccc3n2CCN2CCOCC2)c(OC)c1	3.5
CN=C(NN)Nc1cc(C)c(C)cc1C	–
CC(C)(C)c1ccc(NC(=O)NC2CCCc3ccccc32)cc1 (stereo not given)	–
CCOC(=O)C1=C(C)Nc2nnnn2C1c1cc(Br)ccc1OCC (stereo not given)	–
CCOC(=O)c1sc(N2C(=O)c3oc4ccccc4c(=O)c3C2c2cccc(Cl)c2)nc1C (stereo not given)	–
COc1cc(/C=N/N)cc(OC)c1OC	–
Cc1csc(NC(=O)Nc2ccc(C(F)(F)F)cc2)c1Cl	–

From PubChem
